Only some compounds are listed: those with a hit (about 6.8% of all), similar ones and a draw of the others.
DPM-DC inhibit – S. pneumoniae DPM-DC inhibition; 65,000 compounds, 0.49% hits; AID 556; purified DPM-DC, PK/LDH coupled NADH fluorescence; calls only at 10 µM;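 active = the 320 compounds with the highest percent inhibition in the single-dose primary screen, excluding strongly autofluorescent ones, cut at about 32% in these data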;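 note: kinetic rate of NADH fluorescence loss reporting ADP formed by the decarboxylase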
A340 absorber – absorbance at 340 nm | 65,000 tested, under 10 active | fold change at 10 µM | compound absorbance at 340 nm, fold over control;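 active = at 10 µM dose, initial 340 nm absorbance at least 2 fold that of control wells; inactive = change under 2 fold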;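 note: initial absorbance extrapolated from kinetic A340 decline of NADH oxidation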
MK inhibit – inhibitors of Streptococcus pneumoniae mevalonate kinase; purified MK, PK/LDH-coupled NADH absorbance 340 nm; inhibition, % at 10 µM; 65,000 compounds, 0.48% hits;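 active = ranked among the strongest by inhibition in the single 10 µM screen, a fixed top-ranked set picked for dose follow-up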
Spn PMK inh – S. pneumoniae PMK inhibition. 65,000 compounds, 0.49% hits. purified PMK, PK/LDH-coupled NADH absorbance 340 nm. inhibition, % at 10 µM;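 active = top-ranked compounds by inhibition in the single 10 µM screen, taking a fixed number of the strongest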;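 note: 0% = full reaction with DMSO carrier and 100% = background rate without enzyme reaction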
NADH enzymes – inhibition of NAD/NADH coupling enzymes, library profiling | coupled PK/LDH NADH assays, four targets | IC50, µM (doses to about 10 µM), for the others: at the top dose inhibition | 65,000 compounds, 0.02% hits;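 active = single-dose screening hits from any of four coupled enzyme assays that gave an IC50 when retested across doses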;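 note: the DPM-DC format reads NADH fluorescence rather than 340 nm absorbance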
Autofluor 339 – intrinsic fluorescence of library compounds, ex339/em460 – biochemical, MLSMR library, data from DPM-DC assay, artefact control, profiling panel; fluorescence fold increase at 10 µM; compound autofluorescence, ex339/em460 nm, NADH buffer; stronger effect = higher value; 1 = no-compound wells, NADH background; 65,000 compounds, 5.5% hits;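 active = at 10 µM, mean starting fluorescence two-fold or more over control wells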;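 note: signal is the first read of a kinetic run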
An asterisk follows results filed as active; i = inactive; / = no result given; + = active, no number.

SMILES	DPM-DC inhibit	A340 absorber	MK inhibit	Spn PMK inh	NADH enzymes	Autofluor 339
CCC(C)(C(=O)NC1CCCCC1)N(C(=O)c1cnccn1)c1c(C)n(C)n(-c2ccccc2)c1=O (stereo not given)	i	0.97	4	3	2%	0.98
c1cncc(-c2nnc(-c3cccs3)o2)c1	i	1	11	8	6%	2.3*
O=C1CC(C(=O)Nc2ccc(O)c(C(=O)O)c2)C(c2ccccc2)O1 (stereo not given)	/	1	5	8	7%	3.1*
N#CC1=C(N)OC2=C(C(=O)CCC2)C1Cc1ccccc1 (stereo not given)	i	0.99	3	7	3%	1.1
COc1cc2c(cc1OC)CN(Cc1cc(=O)n3cc(C)ccc3n1)CC2	i	1.1	5	6	10%	2.3*
O=C(Nc1cc(Cl)ccc1O)c1cc2n(n1)C(C(F)(F)F)CC(c1ccc3c(c1)OCO3)N2 (stereo not given)	i	1.1	7	9	5%	1.2
CCc1c(C(=O)Nc2ccncc2)csc1C	i	1	7	0	2%	1.1
CC(C)(C)NC(=O)C1CCN(C(=O)c2ccc(Br)cc2)CC1	i	1	2	6	3%	1.1
O=C(CN(Cc1ccc(F)cc1)C(=O)CCC(=O)Nc1ccccn1)NCc1ccco1	i	1	0	16	5%	1.1
Nc1c(C(=O)NCc2ccco2)sc2nc(N3CCOCC3)c3c(c12)CCCC3	/	1.1	0	4	2%	2.4*
COc1ccc(C(=O)c2coc3ccc(O)c(CN4CCOCC4)c23)cc1	i	1	6	1	2%	1
COc1ccc(-c2nc(CN3CCC(C(=O)NC(C)C)CC3)c(C)o2)cc1OC	i	0.99	6	10	5%	1.1
CCOC(=O)N1CCC(NC(=O)c2ccc3c(c2)N(CC)CCS3)CC1	/	0.99	9	5	4%	2.4*
O=C(COc1ccc(Cl)cc1)NCc1nnc(SCC(=O)N2CCCc3ccccc32)o1	i	1	0	19	7%	1
CCc1nccn1S(=O)(=O)c1ccc(Br)cc1Br	i	0.98	5	10	5%	1.1
COc1ccc(C2C(=O)N(C3CCCCC3)CC(=O)N2CCc2ccccc2)cc1OC (stereo not given)	i	1	0	26*	9%	1
CC1(C)NC(=O)NC2(C)NC(=O)NC(C)(C)C12 (stereo not given)	i	1	10	0	3%	1.1
CCCc1cc(=O)oc2c(CN3CCN(C)CC3)c(O)c(Cl)cc12	/	1.1	10	1	6%	2.3*
COc1ccc(OC(C)=O)c(C2c3cc(OC)c(OC)cc3CCN2C(C)=O)c1 (stereo not given)	i	1	4	20	8%	1.1
CCOC(=O)c1c(-c2ccccc2)csc1NC(=O)c1nn(CC)cc1Br	/	1.1	4	4	4%	3.5*
CCN1CCN(CCCNC(=O)c2cn(CCOC)c(=O)c3c2c2ccccc2n3C)CC1	i	1	1	6	4%	3*
COc1ccc(OC)c(NC(=O)c2c(NC(=O)c3ccco3)sc3c2CCC3)c1	i	1.1	10	4	9%	2.1*
Cc1cc(N2CCN(C(=O)c3ccco3)CC2)n2nc(C)c(-c3ccc(Cl)cc3)c2n1	/	1.1	15	19	17%	3.7*
CC(C)(O)P(C)(=O)c1ccccc1 (stereo not given)	+	0.99	7	14	23%	0.5
Cc1cccn2c(=O)c3cc(C(=O)NC4CCCCC4)c(=N)n(CCN4CCOCC4)c3nc12	i	1	0	9	3%	1.1
SMILES	DPM-DC inhibit	A340 absorber	MK inhibit	Spn PMK inh	NADH enzymes	Autofluor 339
CCCCNC(=O)c1cc2c(=O)n3cccc(C)c3nc2n(Cc2ccncc2)c1=N	/	1.1	4	8	6%	3.7*
CCN(CC)CCCN(Cc1cc2cc3c(cc2[nH]c1=O)OCCO3)C(=O)Nc1ccccc1	+	1	9	10	18%	3*
CC1=CC=CC2=NC(=O)CC(C)(C(=O)N(CC(=O)NC(C)C)C3CCCC3)N12 (stereo not given)	/	1	7	7	5%	3*
CCOc1ccc(C2C=C(c3ccccc3)Nc3ncnn32)cc1 (stereo not given)	/	1.1	10	8	9%	2.4*
CC1(C(=O)N(CC(=O)NC2CCCC2)Cc2ccco2)CC(=O)N=C2C=CC=CN21 (stereo not given)	/	1	6	8	7%	4.8*
CCC(C)(C)NC(=O)CN(Cc1ccc2c(c1)OCO2)C(=O)CCC(=O)Nc1ccccn1	i	0.98	3	17	3%	1
CCOC(=O)C(NCc1ccccc1OC)(NC(C)=O)C(F)(F)F (stereo not given)	i	0.99	5	11	2%	1
Cc1nc2sc(C(c3cccc(F)c3)N3CC(C)OC(C)C3)c(O)n2n1 (stereo not given)	i	1	0	17	6%	1.1
Cc1nn2c(=O)nc3sc4c(c3c2[nH]c1=O)CCCC4	i	1.1	17	0	6%	1
COc1ccc(-c2nc(C#N)c(NCCCN(C)C)o2)cc1OC	/	1	33	16	8%	3.1*
COCCN1C=C(C(=O)OC)C(c2cc(Br)c(OC)c(OC)c2)C(C(=O)OC)=C1	/	1.1	8	4	6%	2.3*
COc1ccc(-c2cc(C(F)(F)F)nc(SCCC(=O)N3CCN4CCCC4C3)n2)cc1 (stereo not given)	+	1.1	10	1	16%	2.3*
O=C(Nc1cccc(-c2cn3cccnc3n2)c1)c1ccco1	/	1.1	0	11	6%	5.4*
CCOC(=O)C1CCN(c2c(N3CCN(Cc4ccccc4)CC3)c(=O)c2=O)CC1	i	1.1	6	6	4%	1.1
C=CCN(C(=O)CCC(=O)O)C1CC(=O)N(c2ccc(OCCC)cc2)C1=O (stereo not given)	i	1	0	5	2%	1.1
CCn1cnc2sc(C(=O)N3CCN(c4ccc(OC)cc4)CC3)c(C)c2c1=O	i	1	4	15	7%	1
COCCn1c(CNc2ccc(F)cc2)nnc1SCC(=O)Nc1ccc(OC)cc1OC	i	1	8	15	8%	1.1
COc1ccc(-c2cc(C(F)(F)F)n3nc(C(=O)Nc4cc(C)on4)cc3n2)cc1OC	/	1.1	0	2	1%	3.8*
CCCCOCCCn1c(-c2ccco2)nc2nc3ccccc3nc21	/	1.1	5	8	7%	4*
O=C1C(=O)N(CCCn2ccnc2)C(c2cccnc2)/C1=C(/O)c1ccc(Cl)cc1 (stereo not given)	i	1.1	5	12	8%	1
COc1ccc(C(=O)CSc2nnc(-c3ccc(C)cc3)o2)cc1	i	1	12	10	3%	1.1
CCc1cc(=O)oc2cc(OCc3nn[nH]n3)ccc12	i	1.1	6	11	11%	3*
COc1ccc(N2CCN(C(=O)CC3NC4CCCCC4NC3=O)CC2)cc1 (stereo not given)	i	1	8	3	4%	1.1
CCOC(=O)c1[nH]c2ccccc2c1NC(=O)c1ccc(Br)o1	i	1	54*	0	20%	0.91
CCOC(=O)N1CCC(Nc2nc3ccccc3n3nnnc23)CC1	/	1	0	13	7%	4*
CN(C)S(=O)(=O)c1cccc(-c2nnc(SCc3ccc4c(c3)OCCO4)o2)c1	i	0.98	10	6	5%	1
